Source: PubChem BioAssay AID1347147 (National Center for Advancing Translational Sciences (NCATS), 2019)
Results filed as inconclusive are left out. Where a call stands in place of a potency, no number is given. Calls of active or inactive are those of the source. The call rests on the fitted dose curve; in most records, active means well fitted inhibition curve with a large enough effect; inconclusive means small, poorly fitted or top-dose-only effect; inactive means no such curve, though single readings can be large or run the other way.

Target: N-terminal Xaa-Pro-Lys N-methyltransferase 1 (Homo sapiens) (UniProt Q9BV86)
Assay: qHTS Assay for Inhibitors of N-terminal methyltransferase 1 (NTMT1): MTaseGlo Confirmatory Screen, Round 2
Method in brief: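 Luminescent MTase-Glo readout of SAH formed in 30 min at RT by 125 nM NTMT1, 100 µM SAM and 1 µM SPKRIA substrate, after ~15 min compound preincubation. Percent inhibition versus no-enzyme and DMSO controls was Hill-fitted.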
Potency means the concentration at half of the fitted maximal effect.

N-terminal Xaa-Pro-Lys N-methyltransferase 1 (Homo sapiens), sequence (Q9BV86 whole entry, looked up): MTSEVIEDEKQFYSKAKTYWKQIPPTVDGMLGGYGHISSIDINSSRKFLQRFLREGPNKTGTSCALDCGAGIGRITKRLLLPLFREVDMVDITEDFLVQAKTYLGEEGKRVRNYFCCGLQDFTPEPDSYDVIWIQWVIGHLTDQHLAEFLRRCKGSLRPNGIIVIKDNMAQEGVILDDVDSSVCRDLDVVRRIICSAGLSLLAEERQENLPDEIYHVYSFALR

Compound	Potency
Brc1c(NC2=NCCN2)ccc2nccnc12	inactive
C/C(=C\CNc1ncnc2c1ncn2[C@@H]1O[C@H](CO)[C@@H](O)[C@H]1O)CO	inactive
CCN(CC)C(=S)SSC(=S)N(CC)CC	inactive
OC[C@H]1O[C@H](n2cnc3c(N[C@H]4CCC[C@@H]4O)ncnc32)[C@H](O)[C@@H]1O	inactive
Cc1cc2c(cc1Cl)N(C(=O)Nc1ccc(Oc3cccnc3C)nc1)CC2	inactive
CN1Cc2c(N)cccc2C(c2ccccc2)C1 (configuration not stated)	inactive
S=C(S)N1CCCC1	inactive
COC(=O)[C@@H]1[C@H]2C[C@H]3c4[nH]c5ccccc5c4CCN3C[C@@H]2CC[C@@H]1O	inactive
O=C(O)Cc1ccc(O)c(O)c1	inactive
COC(=O)C1=C(C)NC(C)=C(C(=O)OC)C1c1ccccc1[N+](=O)[O-]	inactive
COc1ccccc1N1CCN(CCN2C(=O)CC3(CCCC3)CC2=O)CC1	inactive
C#CCN(C)CCCOc1ccc(Cl)cc1Cl	inactive
c1ccc(CN2CCC3(CCCc4ccccc43)CC2)cc1	inactive
CC(=O)c1ccc2c(c1)N(CCCN(C)C)c1ccccc1S2	inactive
OCCNc1ncnc2c1ncn2[C@@H]1O[C@@H](CO)[C@H](O)[C@@H]1O	inactive
O=C(/C=C/c1ccc(O)cc1)c1ccc(O)cc1O	inactive
Cc1cc(C)c(CNC(=O)c2cc(-c3ccc(CN4CCOCC4)cc3)cc3c2cnn3C2CCCC2)c(=O)[nH]1	inactive
Brc1c(Br)c(Br)c2[nH]cnc2c1Br	inactive
COc1cc(CNC(=O)CCCCCCC(C)C)ccc1O	inactive

Compound	Potency
NC[C@@H]1O[C@H](C23CC4CC(CC(C4)C2)C3)Cc2c1ccc(O)c2O	inactive
NCCc1ccc(O)c(O)c1	inactive
CN(C)CCCc1cc(C(=O)Nc2ccc(-c3ccncc3)cc2)ccc1O	inactive
Oc1ccccc1O	inactive
OC[C@H]1O[C@@H](n2cnc3c(NCc4ccco4)ncnc32)[C@H](O)[C@@H]1O	inactive
Oc1ccc2ccccc2c1SSc1c(O)ccc2ccccc12	inactive
OCCN1CCN(CC/C=C2/c3ccccc3Sc3ccc(C(F)(F)F)cc32)CC1	inactive
Nc1[nH]c(=O)nc2c1ncn2C1OC(CO)C(O)C1O (configuration not stated)	inactive
COc1cc2nc(N3CCCN(C)CC3)nc(NC3CCNCC3)c2cc1OC	inactive
OCCN1CCN(CCCN2c3ccccc3Sc3ccc(Cl)cc32)CC1	inactive
CC#C[C@]1(O)CC[C@H]2[C@@H]3CCC4=CC(=O)CCC4=C3[C@@H](c3ccc(N(C)C)cc3)C[C@@]21C	inactive
COc1cc2nc(N3CCCN(C)CC3)nc(N3CCN(C)CC3)c2cc1OC	inactive
C[C@H](Cc1ccc(O)c(O)c1)[C@@H](C)Cc1ccc(O)c(O)c1	15.8 µM (active)
CN(C)c1ccc(/C=C2\C(=O)Nc3ccccc32)cc1	inactive
O=S(=O)(c1cccc2c(Cl)cccc12)N1CCCNCC1	inactive
Nc1nc(Nc2ccccc2)nc2c1ncn2[C@@H]1O[C@H](CO)[C@@H](O)[C@H]1O	inactive
CCNC(=O)[C@H]1O[C@H](n2cnc3c(N)nc(NCCc4ccc(CCC(=O)O)cc4)nc32)[C@@H](O)[C@@H]1O	inactive
CNCCc1cnc(CCC(c2ccccc2)c2ccccc2)[nH]1	inactive
